Among all 50,000 compounds or so, about 800 (1.6%) showed an effect of 50% or more. The list comes from a sample in which strong results are over-represented; it also holds similar structures and randomly drawn compounds.

In the assay the target is Bcl-2-like protein 10 (Homo sapiens) (UniProt Q9HD36). In words: TR3 peptide-Bcl-B binding displacers, biochemical primary FP assay, phenotype converters (AID 1240).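 Further: 0% = Bcl-B with tracer peptide and DMSO and 100% = tracer peptide lacking Bcl-B.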 To be noted: GST-Bcl-B / FITC-TR3 peptide fluorescence polarization; stronger effect = higher value; compound at 3.75 mg/L. (In general: In fluorescence polarisation assays a small probe gives low polarisation when free and higher when bound to something large.)
Sequence of Bcl-2-like protein 10 (Homo sapiens) (Q9HD36 whole entry, looked up): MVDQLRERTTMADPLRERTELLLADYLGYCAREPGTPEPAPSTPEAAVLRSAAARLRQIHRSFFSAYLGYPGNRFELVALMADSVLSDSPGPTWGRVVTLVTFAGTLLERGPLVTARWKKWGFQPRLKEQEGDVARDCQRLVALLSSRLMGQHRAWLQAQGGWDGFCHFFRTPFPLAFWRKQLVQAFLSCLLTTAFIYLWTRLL
For the molecule `CCOc1cc(/C=C2\C(=O)NC(=O)N(c3cc(C)cc(C)c3)C2=O)cc(Cl)c1O`, the displacement was 11.4%.

In the case of `CCOc1cc(/C=C2\SC(=S)N(CC(C)C)C2=O)ccc1O`, the displacement came to 15.9%. With `N#Cc1c(-c2ccc(O)cc2)c(C#N)c2nc3ccccc3n2c1N`, the displacement was 12.5%.

Turning to `COc1ccc(-c2nn(-c3ccccc3)cc2/C=c2\sc3nc(-c4ccc(C)cc4)nn3c2=O)cc1`, the displacement is 8.3%. For `COC(=O)c1ccccc1NC(=O)CSc1nnc(-c2cccc(F)c2)n1-c1ccccc1` the value was -1.1%; for `NC(=O)c1cccc(N=Cc2c(O)ccc3ccccc23)c1`, -0.3%. For `COc1ccc2noc3c2c1C(=O)c1ccccc1-3` the value was 127%; for `Cc1cc(C=C2C(=O)NC(=O)NC2=O)c(C)n1-c1ccc(Cl)cc1`, 106%; for `O=C(O)C1C2CCC(O2)C1C(=O)N1CCN(c2ccc(F)cc2)CC1` (configuration not stated), -9.7%. In the case of `O=C1/C(=C\Nc2ccccc2O)CCc2ccccc21`, the displacement was 3.8%. For `O=C1CS/C(=N/N=C/c2ccc(-c3ccc(Cl)cc3)o2)N1` the value was -6.7%; for `COc1ccccc1C(=O)Nc1nnc(C(C)(C)C)s1`, -11.4%. For `Cc1ccc(/C=C2\SC(=S)N(c3ccc(F)cc3)C2=O)o1`, the displacement was determined as 101%. The value for `O=C(Nc1ccc2oc(-c3ccc(Cl)cc3Cl)nc2c1)c1ccc2c(c1)OCCO2` was 2.1%; that for `Cc1cc(=O)oc2c1c(C)nn2-c1ccc(Br)cc1` was 2.1%; that for `COc1cc(C=NN2CCN(Cc3ccc(C)cc3C)CC2)cc(Br)c1O` was 10.3%. For `CNC(=O)c1cc2cc(OC)ccc2n1CCN(C)C` the value was -11.4%; for `CCOC(=O)C1=C(C)N=c2s/c(=C\C=C\c3ccco3)c(=O)n2C1c1ccc(OC)cc1` (configuration not stated), 63.9%; for `O=S(=O)(c1cccc2ccccc12)n1cnc2ccccc21`, 6.3%.

On to `O=C1c2ccccc2-c2onc3ccc(Sc4ccccc4)c1c23`, for which the displacement is 17.9%. The value for `COc1cc(/C=C2\N=C(c3ccccc3)OC2=O)cc(Br)c1OCc1c(C)no[n+]1[O-]` was -1.1%; that for `CCOC(=O)C1=C(N)Oc2c(ccc3ccccc23)C1c1ccc(OC)cc1` (configuration not stated) was 108%; that for `CCOC(=O)c1c(NC(=O)c2cc(OCC)c(OCC)c(OCC)c2)sc(C)c1C` was -6.2%.

In the case of `COc1ccc(S(=O)(=O)N2CCN(C3CC4CCC3C4)CC2)cc1` (configuration not stated), the displacement was -1.9%. For `COc1cc(OC)cc(-c2nc3ccc(C)cc3c(=O)o2)c1` the value was -17.8%; for `C=CCN1C(=O)/C(=C\c2ccc(-c3ccc([N+](=O)[O-])cc3)o2)C(=O)NC1=S`, 12.1%; for `CCOc1cc(/C=c2/sc3nc4ccccc4n3c2=O)cc(I)c1OCC`, 77.3%. As to `COc1ccc(-c2cc(C(=O)Nc3nc4ccc(S(C)(=O)=O)cc4s3)c3ccccc3n2)cc1OC`, the displacement was 5%. For `COc1cc(/C=C2\SC(=S)N(CC(=O)N3CCCc4ccccc43)C2=O)cc(OC)c1OC` the value was 91.5%; for `COc1ccc(/C=C2\N=C(c3cccc(OC)c3)OC2=O)cc1`, -1.7%.

In the case of `CCOC(=O)C1=C(C)N=c2s/c(=C\c3cccc([N+](=O)[O-])c3)c(=O)n2C1c1cccc(OC)c1` (configuration not stated), the displacement was 4.1%. For `O=C(Nc1ccc(-c2nc3ccccc3s2)c(O)c1)c1ccc2c(c1)OCCO2` the value was -3.8%; for `CC(=O)Nc1ccc(-c2nc3ccc(C)cc3s2)cc1`, -3.9%; for `N#C/C(=C/c1cc([N+](=O)[O-])ccc1Cl)C(=O)Nc1cccc(Br)c1`, -3.3%.

Regarding `O=C1NC(=O)/C(=C\c2ccc(O)cc2)S1`, the displacement was 1.8%. The value for `CCOC(=O)C12CC3CC(CC(C3)C1)C2` was -12.2%; that for `O=C(NC(=S)Nc1ccc(Cl)c(-c2nc3ccccc3s2)c1)c1ccco1` was 5.8%; that for `O=C1c2cccc3c(N4CCCCC4)ccc(c23)C(=O)N1c1ccc(Cl)cc1` was 5.7%.

`O=C(Nc1ccncc1)c1cc2c(ccc3ccccc32)oc1=O`: the displacement was 9.6%. The value for `COc1ccc(Br)cc1C(=O)Nc1ccc(-c2nc3ncccc3o2)cc1` was 5.4%; that for `CC1=NN(C(=O)c2cccnc2)C(O)(c2ccccc2)C1` (configuration not stated) was -6.3%.

In the case of `O=C(NNC(=O)c1cccc(Cl)c1)c1cccc(F)c1`, the displacement worked out at -4.7%. The value for `Cc1cccc(OCCn2cc(/C=C3/SC(=S)N(C)C3=O)c3ccccc32)c1` was 15.1%. For the molecule `COCCOC(=O)c1ccc(NC(=O)COc2cccc(C)c2C)cc1`, the displacement was 1.9%.

For the molecule `COc1ccc(-n2nnnc2C(=Cc2ccc(N(C)C)cc2)c2nnnn2-c2ccc(OC)cc2)cc1`, the displacement worked out at 157%. For `N/C(=N\OC(=O)c1ccc(Br)cc1)c1ccc(Cl)cc1` the value was 2.2%. For `NS(=O)(=O)c1ccc(N/C=C/C(=O)c2ccc(Cl)c(Cl)c2)cc1` the value was 4.8%; for `COc1cc(/C=C2/SC(=S)N(C)C2=O)ccc1OCc1cccc2ccccc12`, 6.6%; for `COc1cccc(/C=C/c2cc(C(F)(F)F)[nH]c(=O)n2)c1OC`, 121%.

On to `Cn1c(=O)c(C2=NS(=O)(=O)c3ccccc3N2)c(O)c2ccccc21`, for which the displacement was 2.1%. For `Cc1cc(C)cc(N=CC2=C(O)CC(c3ccccc3)CC2=O)c1` (configuration not stated) the value was 84.1%; for `CC(C)CN1C(=O)/C(=C/c2ccccc2F)SC1=S`, 10.4%.

Turning to `O=S(=O)(Nc1nc2ccccc2nc1Nc1cccc(O)c1)c1ccc(Cl)cc1`, the displacement is 7.1%. The value for `O=[N+]([O-])c1ccc(N2CCN(S(=O)(=O)c3ccc(Cl)cc3)CC2)c(C(F)(F)F)c1` was 8.3%; that for `O=C(CN1C(=O)/C(=C/c2cccc(Br)c2)SC1=S)Nc1ccccn1` was 69%; that for `Cc1cccc(NC(=O)C(=O)NCc2ccco2)c1C` was 11%. The value for `COc1ccc(N2C(=O)NC(=O)/C(=C/c3cccn3-c3cccc([N+](=O)[O-])c3)C2=O)cc1` was -4%; that for `Cc1c(C(=O)Nc2ccc(Cl)cn2)oc2ccccc12` was 15.4%; that for `CC(C)CCOC(=O)c1ccc2c3c(onc13)-c1ccccc1C2=O` was 21%. For `Cc1cccc(NC(=O)CCCN2C(=O)c3cccc4cccc(c34)C2=O)n1` the value was 0.6%.

`Cc1cc(OCC(=O)Nc2ccc(Nc3ccccc3)cc2)ccc1Br`: the displacement turned out to be 1.1%.

Turning to `Cc1ccc(C)n1Cc1ccc(C(=O)O)cc1`, the displacement worked out at 66.4%. For `O=C(N(c1cccc2ccccc12)C1C=CS(=O)(=O)C1)C(F)(F)F` (configuration not stated) the value was 66%; for `COc1ccc(Cl)cc1NC(=O)C1=C(C)NC(=S)NC1c1ccc(F)cc1` (configuration not stated), 11.9%; for `CN(C)N1C(=O)c2ccc3c4c(ccc(c24)C1=O)CC3`, 6.4%. With `O=C(Nc1ccc2c(c1O)C(=O)c1ccccc1C2=O)c1ccccc1`, the displacement came out at 12.7%.

As for `Nc1c(C(=O)C2CC2)sc2nc(-c3cccs3)cc(C(F)(F)F)c12`, the displacement is 52.1%. With `CC(=O)NC1=NC(=O)/C(=C\c2ccc(N(C)C)cc2)S1`, the displacement is -23.2%. The value for `O=C(c1cccc(F)c1)N1CCN(c2ccc(F)cc2)CC1` was -11.6%; that for `COC(=O)Cn1cc(/C=C2\C(=O)NC(=O)N(c3cccc(F)c3)C2=O)c2ccccc21` was 35.8%; that for `CCc1ccccc1NC(=O)/C(C#N)=C/c1cn(CC(=O)Nc2ccccc2)c2ccccc12` was -26.1%. The value for `COc1ccc(/C=c2\sc3nnc(-c4ccccc4)n3c2=O)c(OC)c1` was 28%; that for `COc1ccc(-c2ccc(/C=C/C(=O)c3cc4ccccc4o3)o2)cc1` was -52.6%. The value for `FC(F)(F)c1ccccc1CN1CCN(C2CCCCC2)CC1` was 1.4%. As to `O=C(COC(=O)C1CC(=O)N(c2ccc(Cl)cc2)C1)c1ccccc1` (configuration not stated), the displacement is 9.1%. As for `COC(=O)C1=C(C)N(c2ccc(C)c(C)c2)/C(=C/c2ccc(OC)cc2)C1=O`, the displacement stood at 14.1%. Turning to `Cc1ccc(/C=N\N2CCN(c3ccccc3)CC2)cc1`, the displacement is -3.9%. For `COc1ccc(C(=O)NNC(=O)c2cccc(C)c2)c(OC)c1` the value was 3.3%.

Turning to `O=C1NC(=Nc2ccc(O)cc2)S/C1=C/C=C/c1ccccc1`, the displacement was -5.6%.

As to `CC(=O)Oc1ccc(/C=C2\C=C(c3ccc(C)cc3)OC2=O)cc1`, the displacement worked out at 34.5%. Regarding `CC(Sc1nnc(N)s1)c1ccccc1` (configuration not stated), the displacement is 5.2%. For `N=C(SC1CC(=O)N(c2ccccc2Cl)C1=O)N1N=C(c2cccs2)CC1c1ccc(Br)cc1` (configuration not stated) the value was 1.4%; for `CCOc1cccc(=[O+]CC)c2c(C)oc(C)c12`, 154%; for `CC(C)C1=NN2C(=N)/C(=C/c3ccc(Sc4ccc(Cl)cc4)o3)C(=O)N=C2S1`, -18.4%. For `O=[N+]([O-])c1ccc(/C=N/c2nc3c(s2)CCCC3)cc1` the value was 6.6%. Regarding `CCOC(=O)c1ccc(NC(=O)/C=C/c2ccc(Cl)cc2)cc1`, the displacement was 16.8%. The value for `CCOc1ccc(/C=c2\sc3nc4ccccc4n3c2=O)cc1Cl` was 19.1%.

On to `NC(=O)c1ccccc1NC(=O)c1ccc(I)cc1`, for which the displacement is 7.7%. The value for `COC(=O)CN1C(=O)/C(=C/c2ccc(OCc3ccccc3Cl)c(OC)c2)SC1=S` was 10.3%; that for `c1ccc(-c2nc(N3CCOCC3)nc3ccccc23)cc1` was -1.9%. The value for `CCc1nn2c(N)c(C=C3C=CC(=O)C=C3)c(=O)nc2s1` was 1.9%; that for `Cc1cc(/C=C2\C(=O)NC(=O)N(c3ccc4c(c3)OCO4)C2=O)c(C)n1-c1cccc([N+](=O)[O-])c1` was 52.7%; that for `COc1ccc(/C=C2\SC(=O)N(CCC(=O)Nc3ccccc3C)C2=O)cc1OC` was 79.4%.

As for `Cc1cc(N(C)/N=C/c2ccccc2Cl)nc(-c2ccccc2O)n1`, the displacement is 5.1%. For the molecule `Cn1c(CNc2ccc(O)cc2)nc2ccccc21`, the displacement stood at 76.7%.

Take `CC(=O)N(c1ccccc1)c1c(F)c(F)c(F)c(F)c1F`: the displacement was -8.8%. In the case of `COC(=O)c1cc(-c2cccs2)nc2ccc(Br)cc12`, the displacement was determined as 104%.

For `O=c1[nH]c(=S)[nH]c(O)c1C=Nc1ccc(Cl)c(Cl)c1`, the displacement is -7%. As to `CCc1cc(=O)oc2cc(OC(C)=O)ccc12`, the displacement is 12.3%. The value for `CSc1nc(-c2ccccc2)nc2[nH]ccc(=O)c12` was 110%; that for `O=C1C(NC2CCCCC2)=C(N2CCCCC2)C(=O)c2ccccc21` was 7.4%; that for `O=C1N/C(=N/N=C\c2ccc(-c3ccc(Cl)cc3)o2)SC1Cc1ccccc1` (configuration not stated) was 17%. Regarding `COc1ccc(Br)cc1/C=C/C(=O)Nc1cccc(-c2nc3ncccc3o2)c1C`, the displacement came out at 95.3%. For `CC(C)(C)C(=O)Nc1cccc(C(=O)NCc2ccc(CNC(=O)c3cccc(NC(=O)C(C)(C)C)c3)cc2)c1` the value was 9.9%. In the case of `O=C(CCN1C(=O)/C(=C/c2cccs2)SC1=S)Nc1cccnc1`, the displacement was 135%.

Turning to `O=C1NC(=S)S/C1=C\c1cn(CCOc2ccccc2F)c2ccccc12`, the displacement was found to be -62.3%. For `COc1ccc(/C=c2/sc3nc(-c4ccc(C(C)(C)C)cc4)nn3c2=O)cc1` the value was 11.3%.

The record behind these values is PubChem BioAssay AID1240 (Sanford-Burnham Center for Chemical Genomics, 2008).
